Measured values reported in publication PMC5700166.

Key:
[1] = molecular target: T1, GST-Nv-NF-kB (Ser allele) (Nematostella vectensis, UniProt A7UNT2 2-411); assay: protein-binding microarray (PBM); PBM: ~300 nM protein, 6 mM HEPES pH 7.8, 80 mM KCl, 0.5 mM EDTA, 0.5 mM EGTA, 6% glycerol, 35 ng/ul poly-dIdC, 1% milk, 1 h, room temperature; Ap Aiptasia and Nv Nematostella (sea anemones) / Co Capsaspora / Aq Amphimedon (sponge) / Dm Drosophila / Hu human; RHD is the Rel homology domain; high values mean tight binding; conditions: dsDNA, one strand shown
T1 sequence: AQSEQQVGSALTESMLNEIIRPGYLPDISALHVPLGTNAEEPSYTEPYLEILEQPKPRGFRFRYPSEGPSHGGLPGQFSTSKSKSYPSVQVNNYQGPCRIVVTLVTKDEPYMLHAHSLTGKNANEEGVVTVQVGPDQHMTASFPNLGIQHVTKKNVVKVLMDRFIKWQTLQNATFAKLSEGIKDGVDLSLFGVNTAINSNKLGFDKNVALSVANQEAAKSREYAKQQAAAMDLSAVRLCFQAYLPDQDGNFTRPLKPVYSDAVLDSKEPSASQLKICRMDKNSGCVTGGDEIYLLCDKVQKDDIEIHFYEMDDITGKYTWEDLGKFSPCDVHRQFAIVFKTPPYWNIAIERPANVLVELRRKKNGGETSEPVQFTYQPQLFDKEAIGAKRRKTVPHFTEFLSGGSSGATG

GST-Hu-p50 = GST-Hu-p50 (Homo sapiens, UniProt P19838 7-356); assay: as above; conditions: dsDNA, one strand shown
GST-Hu-p50, sequence (P19838 7-356): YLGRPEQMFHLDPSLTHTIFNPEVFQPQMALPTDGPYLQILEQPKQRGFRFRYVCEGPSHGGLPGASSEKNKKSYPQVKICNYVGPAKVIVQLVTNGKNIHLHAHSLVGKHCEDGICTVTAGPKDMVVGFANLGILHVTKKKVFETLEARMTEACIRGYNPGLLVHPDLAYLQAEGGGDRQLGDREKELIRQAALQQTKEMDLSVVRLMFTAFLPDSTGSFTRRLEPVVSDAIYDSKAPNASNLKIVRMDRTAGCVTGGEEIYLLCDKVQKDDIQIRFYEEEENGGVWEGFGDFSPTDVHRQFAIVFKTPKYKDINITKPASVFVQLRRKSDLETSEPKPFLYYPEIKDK

CCGATTAACATCAAAAATCCCGATGATGTTAATCGGGTCTTGATTCGCTTGACGCTGCTG
binding signal [1]: 2.85 z-score | binding signal (GST-Hu-p50): 3.62 z-score

CCGATTAACATCACAGGGAATTCTGATGTTAATCGGGTCTTGATTCGCTTGACGCTGCTG
binding signal [1]: 4.96 z-score | binding signal (GST-Hu-p50): 4.29 z-score

CCGATTAACATCACCCCTCCCCATGATGTTAATCGGGTCTTGATTCGCTTGACGCTGCTG
binding signal [1]: 3.22 z-score | binding signal (GST-Hu-p50): 3.16 z-score

CCGATTAACATCATCCCCGTGTCTGATGTTAATCGGGTCTTGATTCGCTTGACGCTGCTG
binding signal [1]: 2.84 z-score | binding signal (GST-Hu-p50): 2.68 z-score

CCGATTAACATCAGGGGAGCACCTGATGTTAATCGGGTCTTGATTCGCTTGACGCTGCTG
binding signal [1]: 3.94 z-score | binding signal (GST-Hu-p50): 4.33 z-score

CCGATTAACATCAAGTGTTTCCCTGATGTTAATCGGGTCTTGATTCGCTTGACGCTGCTG
binding signal [1]: 3.36 z-score | binding signal (GST-Hu-p50): 1.3 z-score

CCGATTAACATCACGGACTCCCCTGATGTTAATCGGGTCTTGATTCGCTTGACGCTGCTG
binding signal [1]: 4.46 z-score | binding signal (GST-Hu-p50): 3.34 z-score

CCGATTAACATCAGGATCTCCCCTGATGTTAATCGGGTCTTGATTCGCTTGACGCTGCTG
binding signal [1]: 5.15 z-score | binding signal (GST-Hu-p50): 4.48 z-score

CCGATTAACATCAGGGGGGGTGATGATGTTAATCGGGTCTTGATTCGCTTGACGCTGCTG
binding signal [1]: 3.98 z-score | binding signal (GST-Hu-p50): 4.13 z-score

CCGATTAACATCAGGAAACTACCTGATGTTAATCGGGTCTTGATTCGCTTGACGCTGCTG
binding signal [1]: 3.83 z-score | binding signal (GST-Hu-p50): 3.87 z-score

CCGATTAACATCAGGAACTACCCTGATGTTAATCGGGTCTTGATTCGCTTGACGCTGCTG
binding signal [1]: 2.02 z-score | binding signal (GST-Hu-p50): 2.58 z-score

CCGATTAACATCAGGGGTAAAACTGATGTTAATCGGGTCTTGATTCGCTTGACGCTGCTG
binding signal [1]: 3.62 z-score | binding signal (GST-Hu-p50): 3.28 z-score

CCGATTAACATCATAATTCCCAATGATGTTAATCGGGTCTTGATTCGCTTGACGCTGCTG
binding signal [1]: 3.07 z-score | binding signal (GST-Hu-p50): 2.73 z-score

CCGATTAACATCAGGCAAATCCCTGATGTTAATCGGGTCTTGATTCGCTTGACGCTGCTG
binding signal [1]: 1.09 z-score | binding signal (GST-Hu-p50): 1.9 z-score

CCGATTAACATCAAAAATTTTCCTGATGTTAATCGGGTCTTGATTCGCTTGACGCTGCTG
binding signal [1]: 1.32 z-score | binding signal (GST-Hu-p50): 2.23 z-score

CCGATTAACATCAGGGAATGCCATGATGTTAATCGGGTCTTGATTCGCTTGACGCTGCTG
binding signal [1]: 2.41 z-score | binding signal (GST-Hu-p50): 1.54 z-score

CCGATTAACATCAAGGAAACCCCTGATGTTAATCGGGTCTTGATTCGCTTGACGCTGCTG
binding signal [1]: 3.81 z-score | binding signal (GST-Hu-p50): 5.22 z-score

CCGATTAACATCAGGTACTTCCATGATGTTAATCGGGTCTTGATTCGCTTGACGCTGCTG
binding signal [1]: 5.91 z-score | binding signal (GST-Hu-p50): 2.98 z-score

CCGATTAACATCAGACCTTCCCCTGATGTTAATCGGGTCTTGATTCGCTTGACGCTGCTG
binding signal [1]: 4.59 z-score | binding signal (GST-Hu-p50): 4.03 z-score

CCGATTAACATCACAAAAATCCCTGATGTTAATCGGGTCTTGATTCGCTTGACGCTGCTG
binding signal [1]: 5.52 z-score | binding signal (GST-Hu-p50): 5.26 z-score

CCGATTAACATCACCAGTTTCCCTGATGTTAATCGGGTCTTGATTCGCTTGACGCTGCTG
binding signal [1]: 4.89 z-score | binding signal (GST-Hu-p50): 2.39 z-score

CCGATTAACATCAGGGGAGTGTATGATGTTAATCGGGTCTTGATTCGCTTGACGCTGCTG
binding signal [1]: 4.51 z-score | binding signal (GST-Hu-p50): 3.04 z-score

CCGATTAACATCACTAAAATCCCTGATGTTAATCGGGTCTTGATTCGCTTGACGCTGCTG
binding signal [1]: 3.42 z-score | binding signal (GST-Hu-p50): 3.2 z-score

CCGATTAACATCACTGGGAATTCTGATGTTAATCGGGTCTTGATTCGCTTGACGCTGCTG
binding signal [1]: 3 z-score | binding signal (GST-Hu-p50): 3.22 z-score

CCGATTAACATCAAAAAAATACCTGATGTTAATCGGGTCTTGATTCGCTTGACGCTGCTG
binding signal [1]: 4.89 z-score | binding signal (GST-Hu-p50): 3.43 z-score

CCGATTAACATCAACCCCCGGCTTGATGTTAATCGGGTCTTGATTCGCTTGACGCTGCTG
binding signal [1]: 2.23 z-score | binding signal (GST-Hu-p50): 3.29 z-score

CCGATTAACATCACGTGTTTCCCTGATGTTAATCGGGTCTTGATTCGCTTGACGCTGCTG
binding signal [1]: 3.33 z-score | binding signal (GST-Hu-p50): 1.11 z-score

CCGATTAACATCAGGGGGCATTATGATGTTAATCGGGTCTTGATTCGCTTGACGCTGCTG
binding signal [1]: 3.29 z-score | binding signal (GST-Hu-p50): 4.09 z-score

CCGATTAACATCAGAAATCCCGCTGATGTTAATCGGGTCTTGATTCGCTTGACGCTGCTG
binding signal [1]: 2.45 z-score | binding signal (GST-Hu-p50): 2.45 z-score

CCGATTAACATCAGGGGAGTATATGATGTTAATCGGGTCTTGATTCGCTTGACGCTGCTG
binding signal [1]: 4.21 z-score | binding signal (GST-Hu-p50): 3.33 z-score

CCGATTAACATCAGGAATGTACCTGATGTTAATCGGGTCTTGATTCGCTTGACGCTGCTG
binding signal [1]: 3.2 z-score | binding signal (GST-Hu-p50): 2.14 z-score

CCGATTAACATCAGGGGGGCACCTGATGTTAATCGGGTCTTGATTCGCTTGACGCTGCTG
binding signal [1]: 2 z-score | binding signal (GST-Hu-p50): 3.33 z-score

CCGATTAACATCAGGGGGTAACCTGATGTTAATCGGGTCTTGATTCGCTTGACGCTGCTG
binding signal [1]: 3.93 z-score | binding signal (GST-Hu-p50): 4.28 z-score

CCGATTAACATCAGGACTTTACCTGATGTTAATCGGGTCTTGATTCGCTTGACGCTGCTG
binding signal [1]: 2.66 z-score | binding signal (GST-Hu-p50): 2.67 z-score

CCGATTAACATCAGGAAAAACCCTGATGTTAATCGGGTCTTGATTCGCTTGACGCTGCTG
binding signal [1]: 3.96 z-score | binding signal (GST-Hu-p50): 4.56 z-score

CCGATTAACATCAAGGAATACCCTGATGTTAATCGGGTCTTGATTCGCTTGACGCTGCTG
binding signal [1]: 4.74 z-score | binding signal (GST-Hu-p50): 4.19 z-score

CCGATTAACATCACCCACGAGGGTGATGTTAATCGGGTCTTGATTCGCTTGACGCTGCTG
binding signal [1]: 1.02 z-score | binding signal (GST-Hu-p50): 2.01 z-score

CCGATTAACATCAGGGATTCTCATGATGTTAATCGGGTCTTGATTCGCTTGACGCTGCTG
binding signal [1]: 1.71 z-score | binding signal (GST-Hu-p50): 1.91 z-score

CCGATTAACATCACGGTGGGAAATGATGTTAATCGGGTCTTGATTCGCTTGACGCTGCTG
binding signal [1]: 2.58 z-score | binding signal (GST-Hu-p50): 1.86 z-score

CCGATTAACATCAGGGGCAACCCTGATGTTAATCGGGTCTTGATTCGCTTGACGCTGCTG
binding signal [1]: 1.9 z-score | binding signal (GST-Hu-p50): 3.13 z-score

CCGATTAACATCAAGGGATTTCCTGATGTTAATCGGGTCTTGATTCGCTTGACGCTGCTG
binding signal [1]: 3.4 z-score | binding signal (GST-Hu-p50): 3.68 z-score

CCGATTAACATCAAGTTTTCCCATGATGTTAATCGGGTCTTGATTCGCTTGACGCTGCTG
binding signal [1]: 5.18 z-score | binding signal (GST-Hu-p50): 3.3 z-score

CCGATTAACATCAGGGATCACCCTGATGTTAATCGGGTCTTGATTCGCTTGACGCTGCTG
binding signal [1]: 1.43 z-score | binding signal (GST-Hu-p50): 2.48 z-score

CCGATTAACATCAAGCAACCCCCTGATGTTAATCGGGTCTTGATTCGCTTGACGCTGCTG
binding signal [1]: 3.95 z-score | binding signal (GST-Hu-p50): 4.45 z-score

CCGATTAACATCAGGGAATCCACTGATGTTAATCGGGTCTTGATTCGCTTGACGCTGCTG
binding signal [1]: 3.63 z-score | binding signal (GST-Hu-p50): 2.79 z-score
